Source: the supplement of paper PMC7695840
Where a name gives a salt, the structure may show the parent alone.

The compounds below were run on Staphylococcus aureus MW2 delta-mecA (mecA-) (assay: normalized GFP fluorescence (growth of mecA- strain) (fraction of control range); higher = more growth of mecA- strain). Settings: compound concentration: 150 uM; cefoxitin: subinhibitory; fluorescent label: GFP.
How it was run: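 Two pre-induced S. aureus MW2 strains, one with the gene labeled by DsRed and one lacking it labeled by GFP, were mixed 1:1 in LB with a subinhibitory antibiotic dose set daily. The mix went at 5 µL/well onto 150 μM compound (1.5% DMSO) in 1536-well plates, single replicate, and grew unshaken 20 h at 37 °C, 90% humidity. DsRed (540/590) and GFP (485/520) values were scaled per plate between single-strain control medians, and plates with high untreated ratios or rows with DsRed/GFP >10 were left out.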

**Q.** With C[C@@H]1O[C@@H]1P(=O)(O)O as the compound, how does the “normalized GFP fluorescence” value read?
**A.** Its value is 0.142.

**Q.** Which “normalized GFP fluorescence” value does the source give for CC(C(=O)O)c1ccc(-c2ccccc2)c(F)c1 (stereo not given) here?
**A.** Its value is 0.201.

**Q.** For CO[C@@]1(NC(=O)Cc2cccs2)C(=O)N2C(C(=O)O)=C(COC(N)=O)CS[C@@H]21, which “normalized GFP fluorescence” value is on record?
**A.** The value was 0.00393.

**Q.** CO/N=C(\C(=O)N[C@@H]1C(=O)N2C(C(=O)OC(C)OC(C)=O)=C(COC(N)=O)CS[C@H]12)c1ccco1 (stereo not given in full) was tested. Which “normalized GFP fluorescence” value did it give?
**A.** The value was 0.0118.

**Q.** C[C@@H](O)[C@H]1C(=O)N2C(C(=O)O)=C(SCCNC=N)C[C@H]12 was tested. Which “normalized GFP fluorescence” value did it give?
**A.** Its value is -0.0325.

**Q.** For CO[C@H]1C[C@@H]2CC[C@@H](C)[C@@](O)(O2)C(=O)C(=O)N2CCCC[C@H]2C(=O)O[C@H]([C@H](C)C[C@@H]2CC[C@@H](O)[C@H](OC)C2)CC(=O)[C@H](C)/C=C(\C)[C@@H](O)[C@@H](OC)C(=O)[C@H](C)C[C@H](C)/C=C/C=C/C=C/1C, which “normalized GFP fluorescence” value is on record?
**A.** Its value is 0.0214.

**Q.** With Oc1c(Cl)cc(Cl)c(Cl)c1Cc1c(O)c(Cl)cc(Cl)c1Cl as the compound, how does the “normalized GFP fluorescence” value read?
**A.** The value was 0.11.

**Q.** Which “normalized GFP fluorescence” value does the source give for CO[C@H]1C[C@@H]2CC[C@@H](C)[C@@](O)(O2)C(=O)C(=O)N2CCCC[C@H]2C(=O)O[C@H]([C@H](C)C[C@@H]2CC[C@@H](O)[C@H](OC)C2)CC(=O)[C@H](C)/C=C(\C)[C@@H](O)[C@@H](OC)C(=O)[C@H](C)C[C@H](C)/C=C/C=C/C=C/1C [Rapamycin (Sirolimus)] here?
**A.** The value was 0.00415.

**Q.** For CCCCCOC(=O)Nc1nc(=O)n([C@@H]2O[C@H](C)[C@@H](O)[C@H]2O)cc1F [Capecitabine (Xeloda)], which “normalized GFP fluorescence” value is on record?
**A.** The value was 0.0511.

**Q.** For CC(C(=O)O)c1cccc(C(=O)c2ccccc2)c1 (stereo not given), which “normalized GFP fluorescence” value is on record?
**A.** The value was 0.247.

**Q.** Which “normalized GFP fluorescence” value does the source give for Nc1ccc(C(=O)NCC(=O)O)cc1 here?
**A.** Its value is 0.297.

**Q.** Which “normalized GFP fluorescence” value does the source give for C#CCN[C@@H]1CCc2ccccc21 here?
**A.** The value was 0.911.

**Q.** With CC1=C(C(=O)O)N2C(=O)[C@@H](NC(=O)[C@H](N)C3=CCC=CC3)[C@H]2SC1 as the compound, how does the “normalized GFP fluorescence” value read?
**A.** The value was 0.00153.

**Q.** How did the “normalized GFP fluorescence” value turn out when CCC(NC(C)C)C(O)c1ccc(O)c(O)c1 (stereo not given) was run?
**A.** The value was 0.38.

**Q.** Which “normalized GFP fluorescence” value does the source give for CC[C@]1(O)C[C@H]2CN(CCc3c([nH]c4ccccc34)[C@@](C(=O)OC)(c3cc4c(cc3OC)N(C=O)[C@H]3[C@@](O)(C(=O)OC)[C@H](OC(C)=O)[C@]5(CC)C=CCN6CC[C@]43[C@@H]65)C2)C1 here?
**A.** The value was 0.501.

**Q.** With CNCC[C@H](Oc1cccc2ccccc12)c1cccs1 as the compound, how does the “normalized GFP fluorescence” value read?
**A.** Its value is -0.0294.

**Q.** For Fc1ccc(C(c2ccc(F)cc2)N2CCN(C/C=C/c3ccccc3)CC2)cc1, which “normalized GFP fluorescence” value is on record?
**A.** Its value is 0.0954.

**Q.** For NC[C@@H]1O[C@@H](O[C@H]2[C@H](O)[C@@H](O[C@H]3O[C@H](CO)[C@@H](O)[C@H](N)[C@H]3O)[C@H](N)C[C@@H]2N)[C@@H](O)[C@H](O)[C@H]1O, which “normalized GFP fluorescence” value is on record?
**A.** The value was 0.472.

**Q.** With CC(=O)N[C@H]1[C@H]([C@H](O)[C@H](O)CO)OC(C(=O)O)=C[C@@H]1NC(=N)N [Zanamivir (Relenza)] as the compound, how does the “normalized GFP fluorescence” value read?
**A.** The value was 0.233.

**Q.** How did the “normalized GFP fluorescence” value turn out when CN(Cc1ccc(C(C)(C)C)cc1)Cc1cccc2ccccc12 [Butenafine HCl] was run?
**A.** Its value is 0.11.

**Q.** How did the “normalized GFP fluorescence” value turn out when C[C@H]1O[C@@H](O[C@H]2[C@@H](O)C[C@H](O[C@H]3[C@@H](O)C[C@H](O[C@H]4CC[C@@]5(C)[C@H](CC[C@@H]6[C@@H]5CC[C@]5(C)[C@@H](C7=CC(=O)OC7)CC[C@]65O)C4)O[C@@H]3C)O[C@@H]2C)C[C@H](O)[C@@H]1O was run?
**A.** Its value is 0.212.

**Q.** How did the “normalized GFP fluorescence” value turn out when CCC(C)(C)c1ccc(CC(C)CN2C[C@@H](C)O[C@@H](C)C2)cc1 (stereo not given in full) was run?
**A.** Its value is 0.099.

**Q.** For COCC1=C(C(=O)OC(C)OC(=O)OC(C)C)N2C(=O)[C@@H](NC(=O)/C(=N\OC)c3csc(N)n3)[C@H]2SC1 (stereo not given in full), which “normalized GFP fluorescence” value is on record?
**A.** The value was 0.00501.

**Q.** How did the “normalized GFP fluorescence” value turn out when COc1cccc2c1C(=O)c1c(O)c3c(c(O)c1C2=O)C[C@@](O)(C(=O)CO)C[C@@H]3O[C@H]1C[C@H](N)[C@@H](O)[C@H](C)O1 was run?
**A.** The value was -0.00778.

**Q.** Which “normalized GFP fluorescence” value does the source give for CN1CCC(=C2c3ccccc3CC(=O)c3sccc32)CC1 [Ketotifen fumarate (Zaditor)] here?
**A.** Its value is 0.402.

**Q.** COC(=O)[C@H](c1ccccc1Cl)N1CCc2sccc2C1 was tested. Which “normalized GFP fluorescence” value did it give?
**A.** The value was 0.0333.

**Q.** With CNC(=C[N+](=O)[O-])NCCSCc1ccc(CN(C)C)o1 as the compound, how does the “normalized GFP fluorescence” value read?
**A.** Its value is 0.32.

**Q.** For CCOC(=O)C1=C(C)NC(C)=C(C(=O)OCC)C1c1ccccc1/C=C/C(=O)OC(C)(C)C [Lacidipine (Lacipil, Motens)], which “normalized GFP fluorescence” value is on record?
**A.** The value was 0.112.

**Q.** For Nc1ccn([C@@H]2O[C@H](CO)[C@@H](O)[C@@H]2O)c(=O)n1, which “normalized GFP fluorescence” value is on record?
**A.** Its value is 0.00362.

**Q.** With COc1cccc2c1C(=O)c1c(O)c3c(c(O)c1C2=O)C[C@@](O)(C(=O)CO)C[C@@H]3O[C@H]1C[C@H](N)[C@H](O)[C@H](C)O1 [Doxorubicin (Adriamycin)] as the compound, how does the “normalized GFP fluorescence” value read?
**A.** Its value is -0.0343.

**Q.** How did the “normalized GFP fluorescence” value turn out when Cc1cc(/C=C/c2ccc3cc(N(C)C)ccc3[n+]2C)c(C)n1-c1ccccc1 was run?
**A.** The value was -0.0128.

**Q.** Which “normalized GFP fluorescence” value does the source give for CC1(C)[C@H](C(=O)O)N2C(=O)C[C@H]2S1(=O)=O here?
**A.** The value was 0.00608.

**Q.** How did the “normalized GFP fluorescence” value turn out when CN1CC2c3ccccc3Oc3ccc(Cl)cc3C2C1 (stereo not given) [Asenapine] was run?
**A.** The value was 0.129.

**Q.** Which “normalized GFP fluorescence” value does the source give for CCCN(CCC)C(=O)C(CCC(=O)O)NC(=O)c1ccccc1 (stereo not given) here?
**A.** Its value is 0.792.

**Q.** CC(=O)OCC(=O)[C@@]12N=C(C)O[C@@H]1C[C@H]1[C@@H]3CCC4=CC(=O)C=C[C@]4(C)[C@H]3[C@@H](O)C[C@@]12C was tested. Which “normalized GFP fluorescence” value did it give?
**A.** The value was 0.231.

**Q.** Which “normalized GFP fluorescence” value does the source give for C=CCCCCCCCCC(=O)O here?
**A.** Its value is 0.13.

**Q.** With CN(C)[C@@H]1C(O)=C(C(N)=O)C(=O)[C@@]2(O)C(O)=C3C(=O)c4c(O)cccc4[C@@](C)(O)[C@H]3[C@H](O)[C@@H]12 [Oxytetracycline dihydrate] as the compound, how does the “normalized GFP fluorescence” value read?
**A.** Its value is 0.0661.

**Q.** How did the “normalized GFP fluorescence” value turn out when CN1C2CCCC1CC(NC(=O)c1nn(C)c3ccccc13)C2 (stereo not given) was run?
**A.** Its value is 0.718.

**Q.** With CCC1=C(C)CN(C(=O)NCCc2ccc(S(=O)(=O)NC(=O)N[C@H]3CC[C@H](C)CC3)cc2)C1=O as the compound, how does the “normalized GFP fluorescence” value read?
**A.** The value was 0.0961.

**Q.** How did the “normalized GFP fluorescence” value turn out when COc1cccc2c1C(=O)c1c(O)c3c(c(O)c1C2=O)C[C@@](O)(C(C)=O)C[C@@H]3O[C@H]1C[C@H](N)[C@H](O)[C@H](C)O1 was run?
**A.** Its value is -0.00425.
